This is a sample that favours compounds with a hit; in the whole collection about 1.8% have one here.
Mito fusion yeast: qHTS Assay for Small Molecule Inhibitors of Mitochondrial Division or Activators of Mitochondrial Fusion. S. cerevisiae fusion-defective mutant growth rescue, CellTiterGlo 48 h. Potency, µM (doses to about 46.1 µM), most hits filed as activators. hit rate 0.23% among 320,000. AID 485298, 2010; also: nearly all actives have a fitted effect of over 45% in size
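Luminescent cell viability in 1536-well qHTS format served as the measure of rescued growth in ts fusion-mutant S. cerevisiae cultured on non-fermentable YPEG for 48 hours at 37C.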
MBNL1-CUG inh: qHTS Assay for Inhibitors of MBNL1-poly(CUG) RNA binding; TR-FRET MBNL1-His/biotin-(CUG)12 binding, 665/545 ratio; hit rate 0.036% among 280,000; Muscleblind-like protein 1 (Homo sapiens), Q9NR56; AID 2675, 2010; Potency, µM (titrated, usually from 57.5 µM), usual class: inhibitors; active = well fitted inhibition curve with a large enough effect in the signal ratio, with a control signal flat, not every such curve was filed as active; inconclusive = small, poorly fitted or top-dose-only effect, or effect the other way, or a change in a side signal; inactive = no such curve, though single readings can be large or run the other way; the % refers to the signal ratio
Target sequence (Q9NR56 whole entry, looked up): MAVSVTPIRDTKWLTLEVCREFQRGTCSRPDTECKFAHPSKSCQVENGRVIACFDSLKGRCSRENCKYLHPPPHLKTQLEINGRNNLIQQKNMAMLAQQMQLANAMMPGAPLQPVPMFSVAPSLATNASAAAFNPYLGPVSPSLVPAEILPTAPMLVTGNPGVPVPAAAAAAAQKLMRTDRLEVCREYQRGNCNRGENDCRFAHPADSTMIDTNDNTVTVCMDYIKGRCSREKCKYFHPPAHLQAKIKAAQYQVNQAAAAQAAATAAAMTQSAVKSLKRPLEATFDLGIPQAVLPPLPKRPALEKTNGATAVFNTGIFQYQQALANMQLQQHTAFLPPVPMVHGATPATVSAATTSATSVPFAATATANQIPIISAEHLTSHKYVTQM
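Compound titration spanned 92 nM–58 uM against the MBNL1-His/biotin-(CUG)12 complex. After 60 min at room temperature with 5 nM streptavidin-XL665 and 0.055 ng/ul terbium anti-His, ratiometric 665/545 nm emission (Ex 340 nm) normalized to controls.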
ClpP mod: qHTS Assay for Activators of ClpP. ATP-dependent Clp protease proteolytic subunit (Bacillus subtilis (strain 168)), P80244. purified B. subtilis ClpP, FRET peptide cleavage, 20 min. Potency, µM (doses to about 57.5 µM). hit rate 1.9% among 340,000. AID 651965, 2013; active = well fitted falling curve with a large enough effect; inconclusive = small, poorly fitted or top-dose-only effect; inactive = no such curve, though single readings can be large or run the other way; also: the source files actives as falling curves though it sought activators and does not explain the sign; nearly all actives have a fitted effect of over 65% in size
Target sequence (P80244 whole entry, looked up): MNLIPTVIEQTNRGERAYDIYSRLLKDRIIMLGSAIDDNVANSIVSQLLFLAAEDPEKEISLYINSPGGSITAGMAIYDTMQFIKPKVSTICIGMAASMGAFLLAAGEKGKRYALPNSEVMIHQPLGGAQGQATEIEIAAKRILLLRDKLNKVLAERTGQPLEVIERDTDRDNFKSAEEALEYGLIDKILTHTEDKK
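ClpP 10 microg/mL final, pH 8 Tris/KCl buffer with BSA, glycerol, Tween-20; compound pinned in; FRET-FV substrate; RT 20 min; Ex320/Em430; ΔFRET vs ADEP 5.8 microM, DMSO, no enzyme.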
Glioma ERSR ind: qHTS for Inducers of the Endoplasmic Reticulum Stress Response (ERSR) in Human Glioma: qHTS; U87-MG GRP78 promoter luciferase reporter, 16 h; hit rate 0.02% among 420,000; Potency, µM, hits mostly activators; also: series mostly up to about 76 µM; nearly all actives have a fitted effect of over 35% in size
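Stably transfected U87-MG human glioma cells carrying a GRP78-based luminescent sensor were seeded at 1000 cells/well, pin-dosed with compounds and incubated 16 h. Luciferase reagent was then added, and end-point luminescence was read after 10 min at room temperature.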
AT treatment: qHTS Assay for Identifying a Potential Treatment of Ataxia-Telangiectasia | F2112 A-T fibroblasts, KAP-1 phosphorylation AlphaLISA; neocarzinostatin DNA damage 30 min before lysis | Potency, µM (series often up to 57.5 µM), actives largely listed as activators | hit rate 0.19% among 320,000 | AID 485349, 2010; also: nearly all actives have a fitted effect of over 45% in size
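hTERT-immortalized A-T patient fibroblasts (F2112), 500 cells/well in OPTI-MEM, 1% FBS, got compounds for 60 min, then NCS for 30 min at 37C. Lysates were then assayed for phospho-KAP-1 by AlphaLISA (anti-pKAP1 donor, anti-KAP1 acceptor beads), 6 hr at 25C.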
TCR activator: Activators of T cell receptors: qHTS campaign; Potency, µM (titrated, usually from 9.22 µM), actives largely listed as activators; 330,000 tested, under 10 active; primary human leukocytes, anti-CD3, IL-2 HTRF, 48 h
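Compounds are tested in HTS on primary human leukocytes co-incubated with a-CD3 beads for 48 hr. IL-2 output is measured by time-resolved FRET.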
Hits are given with their value; - = inactive; ? = inconclusive; . = no result shown; ! = not active in a repeat. Unless noted, calls follow the shape of the dose curve; as a rule, active = well fitted curve in the direction sought with a large enough effect; inconclusive = small, poorly fitted or top-dose-only effect, or another doubt; inactive = no such curve, though single readings can be large; an effect the other way counts as inactive or inconclusive.

SMILES	Mito fusion yeast	MBNL1-CUG inh	ClpP mod	Glioma ERSR ind	AT treatment	TCR activator
CC(C)c1nc(N2CCN(C(=O)c3ccco3)CC2)c(C#N)c2c1COC(C)(C)C2	?	-	.	-	-	-
Cc1csc(NC(=O)c2sc3nc(-c4cccs4)ccc3c2N)n1	11µM	-	-	-	-	-
CC(C)[C@H](NS(=O)(=O)c1ccccc1)C(=O)OCc1cc([N+](=O)[O-])cc2c1OCOC2	.	.	-	-	.	-
COc1ccc(OC)c2c(C)ccnc12	.	.	-	-	.	.
O=C(Nc1ccc(Cl)cc1)c1cc2nc(-c3ccco3)cc(C(F)(F)F)n2n1	-	-	14µM	-	-	-
O=C(O)CC/C=C\CC[C@@H]1[C@@H](N2CCCCC2)[C@@H](O)C[C@@H]1OCc1ccc(-c2ccccc2)cc1	.	.	.	-	.	.
OCC(O)CS (stereo unspecified)	.	.	.	-	.	.
Cc1oc2c(CN3CCCC3)c(O)ccc2c(=O)c1-c1ccc(Br)cc1	-	-	14µM	-	-	-
CO[C@H]1[C@H](NC(=O)c2ccco2)c2ccccc2C12CCN(Cc1cnn(-c3ccccc3)c1)CC2	.	.	.	-	.	.
O=C(NC1CCCCCC1)c1cc2ccccc2oc1=O	-	-	.	-	-	-
COc1ccccc1C1CN(Cc2cccc(O)c2)Cc2ccccc2O1 (stereo unspecified)	.	.	.	-	.	.
CCCCn1cc(S(=O)(=O)c2ccc(OC)cc2)c(=O)c2cc(F)c(N3CCCC3)cc21	.	.	-	-	.	.
CC(=O)Nc1ccc(S(=O)(=O)NCCC(=O)OC(C)C(=O)c2ccc(C)cc2)cc1 (stereo unspecified)	-	-	-	-	-	-
c1coc(-c2ccccc2CN2CCOc3ccc(CN4CCOCC4)cc3C2)c1	.	.	.	-	.	.
COCCCNC(=O)c1cn(CCOC)c(=O)c2c1c1ccccc1n2C	-	-	-	-	-	-
CCN(CC)C(=O)c1cc2c(=O)n3cccc(C)c3nc2n1C	-	-	32µM	-	-	-
CC(C)c1nc2oc3c(NCc4cccnc4)ncnc3c2c2c1CCC2	-	-	14.1µM	-	-	-
Cc1cc(N2CCN(Cc3cn(C)nc3-c3cccc(Cl)c3)CC2)cc(C)n1	-	-	.	-	-	-
Nc1ccccc1C(=O)Nc1cccc(C(=O)O)c1	-	-	?	-	-	-
COc1cccc(-c2nc(-c3ccccn3)no2)c1OC	-	-	-	-	-	-
COc1ccc(Cc2nc3c4c(ncn3n2)Oc2ccc3ccccc3c2C4c2ccc(OC)c(OC)c2)cc1 (stereo unspecified)	-	-	12.6µM	-	-	-
Cc1cccc(S(=O)(=O)NCCC(=O)OC(C)C(=O)NC(=O)NC2CCCCC2)c1 (stereo unspecified)	-	-	32µM	-	-	-
CCOC(=O)Cn1c(-c2cccs2)cc2cc(Cl)ccc21	.	.	22.4µM	-	.	.
COc1ccc(C2=CC(c3ccc(OC)c(OC)c3)NC(=S)N2)cc1 (stereo unspecified)	-	-	-	-	-	-
COc1ccc(-n2c(=O)c(-c3ccccc3)nc3cnc(N4CCOCC4)nc32)cc1	.	.	.	-	.	.
SMILES	Mito fusion yeast	MBNL1-CUG inh	ClpP mod	Glioma ERSR ind	AT treatment	TCR activator
C=C(Cl)COc1cc(C)cc2oc(=O)cc(CC)c12	-	-	31.6µM	-	-	-
c1cncc(CNc2ncnc3sc4c(c23)CCC4)c1	-	-	.	-	-	-
Cc1c(C(=O)NCC2CCCN(C)C2)cnn1-c1ncc2c(n1)-c1ccccc1CCC2 (stereo unspecified)	.	.	.	-	.	.
CC(C)(Oc1ccc(Cl)cc1)C(=O)Nc1ccc2oc(-c3ccncc3)nc2c1	-	-	28µM	-	-	-
CCCCn1c(N)c(N(CCC(C)C)C(=O)CC2CCCCC2)c(=O)[nH]c1=O	-	.	-	-	-	-
CN(C)c1ccc(/C=C/c2ccnc3c([N+](=O)[O-])cccc23)cc1	.	.	-	-	.	.
O=C(Nc1ccccc1)N1N=C(c2cccs2)CC1c1cccs1 (stereo unspecified)	11µM	?	32µM	-	-	-
CC1=CC(C)(C)Nc2ccccc21	-	-	28µM!	-	-	-
CC(=O)COc1cc(C)cc2oc(=O)c(C)c(C)c12	-	-	?	-	-	-
COC(=O)c1cc(Cc2ccc(N)c(C(=O)OC)c2)ccc1N	-	-	28µM	-	-	-
COc1cccc(C(=O)Nc2nc(-c3ccc(S(=O)(=O)N4CCOCC4)cc3)cs2)c1	-	-	?	-	-	-
Cc1cccc(N2C(N)=C(C#N)C(C#N)(C#N)C2c2ccccc2)c1 (stereo unspecified)	-	-	14µM	-	.	-
O=C(c1cccc(F)c1)N(Cc1cc2cc3c(cc2nc1N1CCOCC1)CCC3)CC1CCCO1 (stereo unspecified)	.	.	.	-	.	.
COC(=O)c1cn(NC(=O)/C=C/c2cc(OC)ccc2OC)c(=O)c2ccccc12	-	-	28.2µM	-	-	-
O=C(Nc1cccnc1Cl)c1cc2c(s1)-c1ccccc1OC2	-	-	-	-	-	-
Cc1ccc(CNc2ncnc3sc(C(=O)N4CCC(N5CCCC(O)C5)CC4)c(C)c23)o1 (stereo unspecified)	.	.	.	-	.	.
CN1CCN(C(=O)c2ccc(-c3ccccc3)cc2)CC1	-	-	32µM	-	-	.

Source: PubChem BioAssay (National Center for Advancing Translational Sciences (NCATS))
